# Screens (PubChem BioAssay)
# DT40 TDP1 no CPT – qHTS for Inhibitors of human tyrosyl-DNA phosphodiesterase 1 (TDP1): qHTS in cells in absence of CPT. Potency, µM (series often up to 46.2 µM), for the others: at the top dose activity change, negative = growth inhibition, actives largely listed as inhibitors. actives 15% (n = 420,000). DT40 Tdp1-/- hTDP1 cells, no CPT, ATP luminescence, 48 h. AID 686978, 2013; note: potency is the fitted concentration of half-maximal effect; nearly all actives have a fitted effect of over 55% in size
#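 Stably hTDP1-transfected Tdp1-null chicken DT40 cells were treated with library compounds minus camptothecin and grown for at least 48 hr at 37 °C, after which cellular ATP was quantified by luminescence.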
# HT1080NT lethal – kills 2HG-producing HT-1080-NT fibrosarcoma cells; HT-1080-NT fibrosarcoma viability, CellTiter-Glo ATP luminescence, 48 h; Potency, µM (top dose mostly 46.1 µM), without a hit: at the highest dose activity, negative = less viability, usual class: cytotoxic; actives 1.6% (n = 360,000);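 note: NT is the 2HG producing partner of a matched IDH1 knockdown line; potency is the fitted concentration of half-maximal effect; 0% = DMSO-treated cells and -100% = media-only wells without cells; nearly all actives have a fitted effect of over 55% in size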
#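 Read-out is CellTiter-Glo luminescence after 10 minutes at room temperature, following 48 hours' compound treatment of HT-1080-NT cells (750 cells/well, RPMI, 5% FBS, 37 degrees C).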
# TDP1 cell CPT – DT40-hTDP1 cell growth loss with CPT. actives 12% (n = 420,000). AID 686979. chicken DT40 Tdp1-/-;hTDP1 cells + 20 nM CPT, ATP luminescence, 48 h. Potency, µM (doses to about 46.2 µM), without a hit: top-dose activity change, negative = growth inhibition, usual class: inhibitors; note: potency is the fitted concentration of half-maximal effect; nearly all actives have a fitted effect of over 55% in size
#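 Chicken DT40 Tdp1-/- cells complemented with human TDP1, 400 cells/well, exposed to compounds plus 20 nM camptothecin for at least 48 h at 37 C; viability read as ATP content by CellTiter-Glo luminescence.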
# IL1B secr inh – blocks inflammasome-driven IL-1 beta release | AID 743279 | THP-1 LPS/ATP IL-1B secretion, AlphaLISA, 16 h; hits give low values | actives 4.7% (n = 360,000) | activity change, % at 57.5 µM; in the data active = activity change below about -50%; inconclusive = mostly about -30% to -49%
#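 THP-1 cells pretreated 1 hr with compounds (up to 57.5 uM final), then stimulated with LPS (250 ng/mL final) plus ATP (1.25 mM final); secreted IL-1B measured by AlphaLISA after 16 hr, decreased signal indicating inhibition.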
# HT1080 IDH1KD tx – kills HT-1080 cells with IDH1 knockdown; HT-1080 IDH1 knockdown viability, ATP luminescence, 48 h; actives 2% (n = 360,000); Potency, µM (titrated, usually from 46.1 µM), inactives show at the top dose activity, negative = toxicity, most hits filed as cytotoxic;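 note: potency is the fitted concentration of half-maximal effect; 0% = DMSO wells and -100% = cell-free medium wells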
#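 Cytotoxicity counter-line: IDH1KD HT-1080, 48 h, CellTiter-Glo. Curves classed by r2, magnitude and activity.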
# * = called active by the depositor; i = inactive; ? = inconclusive; . = no result shown. An excerpt weighted towards active compounds, which were near 19% of everything screened. Unless noted, calls come from the whole dose curve; as a rule, active = well fitted curve in the direction sought with a large enough effect; inconclusive = small, poorly fitted or top-dose-only effect, or another doubt; inactive = no such curve, though single readings can be large; an effect the other way counts as inactive or inconclusive. Unless noted, % is set by controls: 0 for no effect and ±100 for the full control effect.
SMILES,DT40 TDP1 no CPT,HT1080NT lethal,TDP1 cell CPT,IL1B secr inh,HT1080 IDH1KD tx
COc1ccc(-c2csc(N(CC3CCCO3)C(=O)c3ccccc3)n2)cc1 (stereo not drawn),?,-22.9%,?,25.8,-22.0%
CC(CCc1ccccc1)NC(=O)COC(=O)c1ccc(S(C)(=O)=O)c([N+](=O)[O-])c1 (stereo not drawn),2.31µM*,16.4µM*,2.31µM*,-107.6*,7.31µM*
COc1ccc(-c2nnc(CSc3nc4ccccc4c(=O)n3CC(C)C)o2)cc1OC,16.4µM*,?,?,-15.8,?
Cc1c(C(=O)N2CCC3(CC2)CC(=O)c2ccccc2O3)cccc1[N+](=O)[O-],23.1µM*,0.0%,18.4µM*,32.7,-0.1%
OCC1OC(n2cnc3c(NC4CCCC4)ncnc32)C(O)C1O (stereo not drawn),-23.1%,10.8%,-6.8%,8.2,-0.9%
O=C(Cc1cccs1)Nc1cc(S(=O)(=O)N2CCCCC2)ccc1Cl,-18.1%,-1.6%,-17.6%,-4.9,-5.7%
COc1cc2c(Nc3ccc(Br)cc3F)ncnc2cc1OCC1CCN(C)CC1,4.73µM*,.,4.73µM*,.,.
O=C1[C@@H](Oc2ccccc2)[C@@H](c2ccncc2)N1c1ccncc1,?,-0.7%,-23.7%,-12.9,-0.6%
Cc1cc(C)c(Cn2c(=O)n(CCC(=O)NCc3ccc4c(c3)OCO4)c(=O)c3ccccc32)c(C)c1,-1.1%,.,4.8%,.,.
Cc1cc(/C=C(\C#N)C(N)=O)c(C)n1-c1ccc(N2CCOCC2)c([N+](=O)[O-])c1,23.1µM*,3.2%,23.1µM*,-0.4,-7.8%
Cc1cccc(N2CCN(CCCNC(=O)C3CCCN(c4ncnc5c4nc4n5CCCCC4)C3)CC2C)c1 (stereo not drawn),11.6µM*,20.6µM*,?,-76.7*,16.4µM*
O=P(COCCOCCOCP(=O)(c1ccccc1)c1ccccc1)(c1ccccc1)c1ccccc1,3.8%,10.2%,29.7%,-2.5,12.2%
CCOc1ccccc1OCCCC(=O)Nc1nc2ccccc2[nH]1,-13.9%,-2.9%,-3.0%,-1.8,-1.1%
Cc1cccc(OCC(=O)Nc2cccc(OCc3cc(=O)n4cccc(C)c4n3)c2)c1,14.6µM*,.,20.6µM*,.,.
Cc1ccnc(NC(=O)CCC(=O)N(CC(=O)NCc2ccccc2)c2ccc3c(c2)OCO3)c1,23.1µM*,-0.7%,7.31µM*,5.4,20.3%
COc1cc2c(cc1OC)C(C)N(C(=O)c1cccs1)CC2 (stereo not drawn),?,-10.8%,?,-15.9,-13.5%
Cc1cc(NC(=O)c2cc(-c3ccncc3)nc3ccccc23)ccc1Br,?,2.9%,23.1µM*,-50.3*,-20.5%
CCn1c2ccccc2c2nc3ccccc3nc21,18.4µM*,-16.8%,?,-12.2,-16.5%
COc1ccc(-c2csc(N(CC3CCCO3)C(=O)c3ccc(C)cc3)n2)cc1 (stereo not drawn),23.1µM*,-26.3%,25.9µM*,-19.4,?
Cc1ccc(C(=O)NNC(=O)CSc2nnc3c(n2)[nH]c2ccc(C)cc23)cc1,18.4µM*,-1.5%,?,30.8,18.3%
COc1ccc(-c2nc3c(c(SCC(=O)N4CCOCC4)n2)Cc2c(CO)cnc(C)c2O3)cc1,10.3µM*,-9.7%,14.6µM*,?,-11.4%
COc1ccc(N2CCN(C(=O)c3ccc4c(=O)n5c(nc4c3)CCCCC5)CC2)cc1,?,-4.2%,-27.5%,-15.4,7.8%
c1cncc(-c2nnc(-c3cccnc3)nn2)c1,5.17µM*,?,2.91µM*,20.0,?
N#CNC(=Nc1ccc(Cl)cc1)Oc1ccccc1,?,-5.1%,?,-55.2*,-2.5%
Cc1cc(C)n2nc(C(=O)OCC(=O)c3ccc(F)cc3)nc2n1,-3.5%,12.6%,-1.3%,10.3,12.1%
COc1cc(OC)c(NC(=O)c2cc3ccccc3cc2O)cc1Cl,?,-11.1%,10.3µM*,-78.2*,-8.7%
COCCNc1nc(Oc2cccc(NC(C)=O)c2)c2sccc2n1,-22.6%,-2.2%,?,26.1,-4.5%
